Measurements from PubChem BioAssay AID1347055 (National Center for Advancing Translational Sciences (NCATS), 2019).
About 120 (0.22%) of roughly 54,000 compounds were called active. Not shown: some 8% with an inconclusive outcome. The sample holds actives, similar compounds and a random draw of the others, so the mix is not that of the screen. Calls come from the whole dose curve; as a rule, active = well fitted inhibition curve with a large enough effect; inconclusive = small, poorly fitted or top-dose-only effect, or effect the other way; inactive = flat fitted curve, though single readings scatter.

biological target: Fumarate hydratase, mitochondrial (Homo sapiens) (UniProt P07954); assay: Identification of activators of human fumarate hydratase by quantitative high-throughput screening; conditions: FH coupled MDH/diaphorase resazurin fluorescence, 15 min; series mostly up to 79.9 µM; activity change, negative = inhibition: at the top concentration; note: the screen sought activators but most active calls are inhibition curves; nearly all actives have a fitted effect of over 45% in size
Sequence (P07954 whole entry, looked up): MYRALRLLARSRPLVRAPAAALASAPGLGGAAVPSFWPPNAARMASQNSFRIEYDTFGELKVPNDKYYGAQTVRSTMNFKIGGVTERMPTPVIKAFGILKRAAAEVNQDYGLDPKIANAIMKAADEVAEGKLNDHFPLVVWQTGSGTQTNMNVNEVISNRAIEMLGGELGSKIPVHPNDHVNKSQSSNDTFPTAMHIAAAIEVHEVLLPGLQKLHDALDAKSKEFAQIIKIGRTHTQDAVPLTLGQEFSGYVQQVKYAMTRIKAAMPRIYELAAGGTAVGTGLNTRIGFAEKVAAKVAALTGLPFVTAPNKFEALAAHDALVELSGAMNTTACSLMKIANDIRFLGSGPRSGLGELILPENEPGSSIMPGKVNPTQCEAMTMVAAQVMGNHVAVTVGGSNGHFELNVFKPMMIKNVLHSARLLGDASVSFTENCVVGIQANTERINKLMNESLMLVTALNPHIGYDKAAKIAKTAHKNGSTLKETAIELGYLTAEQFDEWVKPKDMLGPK
Excerpt: Fumarate hydratase (FH) is a metabolic enzyme that is part of the Krebs-cycle, and reversibly catalyzes the hydration of fumarate to malate. Mutations of the FH gene have been associated with fumarate hydratase deficiency (FHD), hereditary leiomyomatosis, renal cell cancer (HLRCC), and other diseases. Currently there are no high-quality small molecule probes for studying human fumarate hydratase. To address this, we developed a quantitative high throughput screening (qHTS) FH assay and screened a total of 57,037 compounds in dose-response. While no inhibitors of FH were confirmed, a series of phenyl-pyrrolo-pyrimidine-diones (12 compounds) were identified as activators of human fumarate hydratase. […] The binding of two compounds from the series to human fumarate hydratase was confirmed by microscale thermophoresis. The low hit rate in this screening campaign confirmed that FH is a "tough target" to modulate, and the small molecule activators of human fumarate hydratase reported here may serve as a starting point for further optimization and development into cellular probes of human FH and potential drug candidates.
For primary high-throughput screen, 3 ul of FH solution (containing 13.33nM human fumarate hydratase, 13.33IU/ml malic dehydrogenase, 0.2mM NAD, 0.067mg/ml diaphorase and 0.067mM resazurin in the assay buffer (50 mM Tris pH 8.0, 5 mM MgCl2, 0.01% Brij 3) was dispensed into each well in a black solid bottom 1536-well assay plate (Greiner Bio-One) using a BioRAPTR FRD dispenser (Beckman Coulter, Brea, CA). A 1536-well pintool dispenser outfitted with 20 nl pins (Wako Automation, San Diego, CA) was used to transfer 20 nL of DMSO-solubilized compound (Cherrypick plates) to each 1536-well assay plate. Each compound was screened at five concentrations: 15 nM, 151 nM, 1.5 uM, 15.4 uM, 76.9 uM. Following compound transfer, plates were incubated in room temperature for 10 minutes. 1 uL of substrate solution containing fumaric acid (160 uM) was dispensed via BioRAPTR FRD to initiate the reaction. Plates were immediately transferred to a ViewLux microplate imager (PerkinElmer, Waltham, MA), and any resulting resorufin fluorescence was measured (exitation/emission, 525/598 nm) at 0 and 15 minutes. The exposure time is 1 second. Fluorescence from each well was normalized using enzyme-free and DMSO-treated control wells on each plate, and changes in fluorescence (delta RFU) were calculated using the difference in fluorescent signal for each well at 15 minutes versus 0 minutes.
% is set by controls: 0 for no effect and ±100 for the full control effect.

Activity change, negative = inhibition, inactive:
O=C(Cn1c(=O)n(Cc2cccs2)c(=O)c2cccnc21)Nc1ccc(F)cc1 -20.5%, Cc1cccc(N2CCN(c3c(CN4CCCC4)c(=O)oc4ccccc34)CC2)c1C -2.63%, Cc1ccc(C)c(Cn2c(C(=O)O)c(CNCc3cccs3)c3ccccc32)c1 -18.3%, C1CCC[C@H]2CCCN3CC[C@@H](CCCCCC[C@@H]4CCCN5CC[C@@H](CC1)O[C@@H]45)O[C@@H]23 -2.71% [at 0.217 µM], C=C1CCC[C@]2(C)CC/C(=C(/CO)C(=O)OC)C[C@@H]12 -6.7%, C=CC(C)(O)CC/C=C(\C)C(=O)OC1C(O)C(CO)OC(OC(=O)C23CCC(C)(C)CC2C2=CCC4C5(C)CCC(OC6OC(COC7OCC(OC(C)=O)C(O)C7OC7OC(COC(C)=O)C(O)C(O)C7OC(C)=O)C(O)C(O)C6OC6OCC(O)C(O)C6O)C(C)(C)C5CCC4(C)C2(C)C(O)C3O)C1OC1OCC(OC2OCC(O)C(OC3OCC(O)C(O)C3O)C2O)C(O)C1O (configuration not stated) 3.1% [at 13.5 µM], C/C=C(/COC(=O)/C(C)=C/C)C(=O)OC/C=C/c1ccc(OC)cc1 -4.5% [at 53.3 µM], CCCN(CCC)CCCNC(=O)Cn1ncc2c3ccccc3n(Cc3ccccc3)c2c1=O -13.9%, C=C1[C@@H](C)[C@H]2[C@H](Cc3c[nH]c4ccccc34)NC(=O)[C@]23C(=O)/C=C/C(=O)[C@H](O)/C(C)=C\[C@@H](C)C/C=C/[C@H]3[C@@H]1O -1.88% [at 53.3 µM], CC(F)(F)CN1CCOc2c(nn(-c3ccccc3Cl)c2-c2ccc(Cl)cc2)C1=O -12.3%, COc1ccc(C)cc1NC(=O)COCc1cc(-c2cccs2)on1 -26.2%, CCOc1cc(/C=C(\C#N)C(=O)Nc2ccccc2C)ccc1OCc1cc(=O)n2nc(CC)sc2n1 -13.3%, CC(=O)N1c2ccc(S(=O)(=O)N3CCCCCC3)cc2CC1C(=O)NCc1ccccc1C (configuration not stated) 1.03%, CN(C(=O)CSc1nc2ccc(NC(=O)COc3ccccc3)cc2s1)c1ccccc1 -9.62%, Clc1ccc(CSc2nncn3c2cc2occc23)cc1 -10.1%, C[C@H]1CC[C@@H]2N(C1)C[C@@H]1[C@H]([C@@H](O)[C@H](O)[C@]3(O)[C@H]1C[C@@]14OC5(O)[C@@H](C[C@@H](O)[C@@H]31)[C@]4(C)CC[C@@H]5O)[C@]2(C)O 4.66% [at 53.3 µM], O=S(=O)(c1ccc(Cl)cc1)c1nnn2c1nc(NC1CCCC1)c1sccc12 -1.98%, CCOc1ccccc1CNC(=O)c1ccc(-n2c(C)cc3c2CCC(C)C3)cc1 (configuration not stated) -9.65%, CCOc1ccc(CC(=O)NCCc2csc3nc(-c4ccccc4F)nn23)cc1 -12.1%, CCc1ccc(CN(Cc2ccco2)C(=O)c2ccccc2Cl)cc1 -25.2%, N#CSc1cc(SC#N)c(N)nc1N 0.38% [at 20.6 µM], COc1cc(C(C)=O)c(OC)c2c1OC(C)(C)C=C2 0.675%, COc1ccc(-c2cn3c(C)c(C(=O)Nc4cc(C)cc(C)c4)sc3n2)cc1 -2.84%, CCOC(=O)c1ccc(NC(=O)c2c(NCc3cccs3)sc3c2CCCC3)cc1 -9.56%, CN1CCCC1Cc1c[nH]c2ccc(CCS(=O)(=O)c3ccccc3)cc12 (configuration not stated) -2.48%, COCCNS(=O)(=O)c1cc(-c2nn3c(C)nnc3c3ccccc23)ccc1C -5.96%, O=C(N[C@H]1CCC[C@H](CO)C1)C1CCN(c2nc3cc(Cl)c(-c4ccc(Cl)cc4)cc3o2)CC1 -10.4%, COc1ccc(-c2nc(C)c(CCNC(=O)c3ccc(C(F)(F)F)cc3)s2)cc1OC 1.18%, CC(=O)c1cnc2ccc(-c3cc(Cl)c(O)c(Cl)c3)nc2c1NC1CCC(CN(C)C)CC1 (configuration not stated) -1.45% [at 0.673 µM], O=C(Cn1c(=O)n(-c2ccc(F)cc2)c(=O)c2sccc21)Nc1cccc(C(F)(F)F)c1 -16.2%, COc1ccc(Cl)cc1NC(=O)CSc1nc(=O)[nH]c2c1CCCC2 -10.3%, CCc1cc2c(cc(C(=O)OC)n2Cc2nc(-c3ccc(C)cc3)oc2C)s1 -12%, CCC(COC)n1nnc2c(Nc3ccc(OC)cc3C)nc(C)cc21 (configuration not stated) -0.898%, COc1ccc(CCN2C(=O)N(c3cccc(OC)c3)C(=O)C2CC(=O)Nc2ccccc2)cc1 (configuration not stated) -34.4%, CC(=O)[C@@H]1C[C@H](C(C)(C)O[C@@H]2O[C@H](CO)[C@@H](O)[C@H](O)[C@H]2O)CC[C@@]2(CO)OC(=O)C[C@@H]12 7.44% [at 53.3 µM], C[C@@H]1C[C@@H](O)[C@@]23CO[C@]2(CO)C[C@@H](O)CC3[C@@]12CC(c1ccoc1)OC2=O (some centres not stated) -2.44% [at 53.3 µM], CC1=C(C)C(=O)OC(C(C)C2CCC3C4CC=C5CC(OC6OC(COC7OC(CO)C(O)C(O)C7O)C(O)C(O)C6O)CC(O)C5(C)C4CCC23C)C1 (configuration not stated) -4.36% [at 20.6 µM]
